Experiment [1] concerns Plasmodium falciparum Sir2 (PF13_0152, Sir2A). Kind of experiment: Plasmodium falciparum Sir2A binding compounds – biochemical, small-molecule microarray, 635 nm fluorescence, primary screen (AID 1098).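 Further: score merges spot fluorescence intensity with its signal-to-noise ratio.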 The conditions noted are these: fluorescence 635 nm, higher = more signal.
Experiment [2] is described as follows: probe aDKK1 binding to arrayed compounds – biochemical, biotinylated probe, 635/667 nm fluorescence, primary screen (AID 1099).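 Further: score merges 667nm spot fluorescence with signal to noise across triplicate slides.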 The following applies: small-molecule microarray, higher = more signal.
Experiment [3] in a line: probe aCHRDL2 binding to arrayed compounds – biochemical, biotinylated probe, 635/667 nm fluorescence, primary screen (AID 1100). The conditions noted are these: small-molecule microarray, higher = more signal.
Experiment [4] can be described thus: change in splice reporter luminescence, either direction, cell-based, HEK293, spliceosome inhibition project, primary screen (AID 1101).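 Further: HEK293 cells carrying a splicing-competent luciferase reporter gene; test concentration not given here.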 The conditions noted are these: HEK293 splicing luciferase reporter, 24 h, higher = more signal, called active from +8 up or from −8 down. (A reporter such as luciferase makes a cellular process visible.)
The target of experiment [5] is Fibroblast growth factor 10 (Homo sapiens) (UniProt O15520). Kind of experiment: compounds binding fibroblast growth factor 10 – biochemical, small-molecule microarray, 635 nm fluorescence, primary screen (AID 1102). The following applies: FGF10 binding, fluorescence 635 nm, higher = more signal.
Sequence of Fibroblast growth factor 10 (Homo sapiens) (O15520 whole entry, looked up): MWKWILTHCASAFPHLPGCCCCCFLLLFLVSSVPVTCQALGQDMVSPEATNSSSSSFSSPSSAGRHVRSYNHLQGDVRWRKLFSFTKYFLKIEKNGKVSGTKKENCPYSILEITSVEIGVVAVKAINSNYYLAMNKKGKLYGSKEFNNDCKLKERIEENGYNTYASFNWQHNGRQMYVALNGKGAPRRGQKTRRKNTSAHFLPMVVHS
In experiment [6] the test system is glycogen synthase kinase-3 (GSK3A per assay name; protocol says GSK3B). Kind of experiment: compounds binding glycogen synthase kinase-3 – biochemical, small-molecule microarray, 635 nm fluorescence, GSK3A, primary screen (AID 1103). Further: the record names both GSK3A and GSK3B. The following applies: fluorescence 635 nm, higher = more signal.
Experiment [7] deals with Epidermal growth factor receptor (Homo sapiens) (UniProt P00533). Kind of experiment: compounds binding epidermal growth factor receptor – biochemical, small-molecule microarray, 635 nm fluorescence, primary screen (AID 1104).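 Further: score merges 667 nm emission intensity with spot signal to noise over triplicate slides.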 The following applies: EGFR binding, higher = more signal.
Sequence of Epidermal growth factor receptor (Homo sapiens) (P00533 whole entry, looked up): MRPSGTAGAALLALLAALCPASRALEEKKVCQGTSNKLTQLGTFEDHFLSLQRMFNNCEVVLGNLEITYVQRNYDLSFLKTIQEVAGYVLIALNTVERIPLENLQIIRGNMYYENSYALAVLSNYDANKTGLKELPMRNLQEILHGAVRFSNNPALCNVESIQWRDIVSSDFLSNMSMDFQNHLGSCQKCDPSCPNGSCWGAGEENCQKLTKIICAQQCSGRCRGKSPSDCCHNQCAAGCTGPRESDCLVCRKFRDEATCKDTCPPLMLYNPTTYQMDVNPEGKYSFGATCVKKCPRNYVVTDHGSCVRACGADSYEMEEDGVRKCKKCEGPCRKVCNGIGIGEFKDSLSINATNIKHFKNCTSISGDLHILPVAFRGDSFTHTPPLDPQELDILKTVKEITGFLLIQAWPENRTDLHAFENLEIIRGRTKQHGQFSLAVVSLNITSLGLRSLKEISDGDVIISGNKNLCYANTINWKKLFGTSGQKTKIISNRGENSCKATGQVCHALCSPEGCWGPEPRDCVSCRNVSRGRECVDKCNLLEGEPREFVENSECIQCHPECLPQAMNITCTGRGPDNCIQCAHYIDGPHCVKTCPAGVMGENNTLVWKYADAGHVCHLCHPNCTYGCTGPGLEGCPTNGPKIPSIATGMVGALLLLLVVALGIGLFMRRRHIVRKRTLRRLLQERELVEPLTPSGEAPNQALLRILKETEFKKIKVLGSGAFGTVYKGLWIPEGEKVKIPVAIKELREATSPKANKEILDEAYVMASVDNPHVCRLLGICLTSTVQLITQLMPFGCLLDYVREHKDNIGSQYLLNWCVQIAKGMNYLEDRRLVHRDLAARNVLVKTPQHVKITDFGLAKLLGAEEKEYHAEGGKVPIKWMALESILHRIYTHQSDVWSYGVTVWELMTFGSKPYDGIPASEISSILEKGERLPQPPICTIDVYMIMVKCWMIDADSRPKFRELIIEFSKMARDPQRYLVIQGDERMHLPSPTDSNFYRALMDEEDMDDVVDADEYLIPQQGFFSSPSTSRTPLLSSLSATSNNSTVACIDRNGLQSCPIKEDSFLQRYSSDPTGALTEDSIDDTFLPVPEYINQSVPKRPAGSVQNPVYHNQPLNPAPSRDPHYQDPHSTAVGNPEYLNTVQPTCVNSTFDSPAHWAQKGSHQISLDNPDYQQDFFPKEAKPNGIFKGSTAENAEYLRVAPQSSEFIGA
The target of experiment [8] is Follistatin-related protein 3 (Homo sapiens) (UniProt O95633). Kind of experiment: compounds binding follistatin-related protein 3 – biochemical, small-molecule microarray, 635 nm fluorescence, primary screen (AID 1105).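 Further: score merges emission near 667 nm and signal to noise per printed spot across three slides.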 The following applies: FSTL3 binding, higher = more signal.
Sequence of Follistatin-related protein 3 (Homo sapiens) (O95633 whole entry, looked up): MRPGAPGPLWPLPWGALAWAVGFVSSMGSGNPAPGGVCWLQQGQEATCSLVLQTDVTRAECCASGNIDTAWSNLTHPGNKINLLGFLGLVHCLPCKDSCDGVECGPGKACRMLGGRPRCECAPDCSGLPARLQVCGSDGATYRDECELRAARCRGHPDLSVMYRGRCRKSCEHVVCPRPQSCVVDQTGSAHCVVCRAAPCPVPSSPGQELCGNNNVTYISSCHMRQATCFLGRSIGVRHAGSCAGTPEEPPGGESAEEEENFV
Experiment [9] has as its target Dickkopf-related protein 1 (Homo sapiens) (UniProt O94907). Kind of experiment: small molecules binding DKK1 protein – biochemical, small-molecule microarray, 635 nm fluorescence scan, primary screen (AID 1106).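 Further: score merges emission near 667 nm with signal to noise over three replicate slides.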 The conditions noted are these: higher = more signal.
For experiment [10], the system named is Inhibin beta A chain (activin A). Kind of experiment: small molecules binding activin A – biochemical, small-molecule microarray, 635 nm fluorescence scan, primary screen (AID 1107).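 Further: mouse activin A protein probed at 4.33 µg/mL on printed slides; score merges bound-protein fluorescence near 667 nm with spot signal-to-noise.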 The conditions noted are these: INHBA, higher = more signal.
Experiment [11] relates to Human papillomavirus type 1a protein E7 (residues 44-93). Kind of experiment: small molecules binding HPV E7 44-93 – biochemical, small-molecule microarray, residues 44-93, 635 nm fluorescence, primary screen (AID 1108).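 Further: E7 fragment applied at 1 µg/mL in TBST for 1 h at 4 C; score combines spot fluorescence with its signal to noise ratio.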 The conditions noted are these: fluorescence 635 nm, higher = more signal.
Experiment [12] can be described thus: hepatitis C replication reporter changes, two-sided – Huh7 cells, luciferase reporter, HCV replication inhibitor project, primary screen (AID 1109).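 Further: huh7 hepatoma cells harbouring a luciferase neomycin HCV replicon reporter; luciferase luminescence as measure of HCV replicon replication; test concentration not given here.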 The conditions noted are these: Huh7 HCV replicon luciferase reporter, 48 h; higher = more signal.
Experiment [13] concerns the target Left-right determination factor 2 (Homo sapiens) (UniProt O00292). Kind of experiment: small molecules binding LEFTY2 protein – biochemical, small-molecule microarray, 635 nm fluorescence scan, primary screen (AID 1110). The conditions noted are these: higher = more signal.
Experiment [14] deals with Calmodulin-1 (Homo sapiens) (UniProt P0DP23). Kind of experiment: small molecules binding calmodulin-1 with EGTA – biochemical, small-molecule microarray, Cy5-labelled CALM1, profiling panel (AID 1111).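 Further: labelled calmodulin applied in Tris saline Tween buffer holding calcium plus EGTA and DTT.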 The conditions noted are these: Cy5-CALM1 binding fluorescence, higher = more signal.
The target is the same in experiment [15]. Kind of experiment: small molecules binding Ca-loaded calmodulin-1 – biochemical, small-molecule microarray, Cy5-labelled CALM1, plus calcium, artefact control for SMM control-protein annotation, profiling panel (AID 1112).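 Further: score merges spot fluorescence with signal to noise from triplicate slides.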 The conditions noted are these: Cy5-CALM1 binding fluorescence, higher = more signal.
The nature of experiment [16]: probe aWnt5a binding to arrayed compounds – biochemical, biotinylated probe, 635/667 nm fluorescence, primary screen (AID 1113).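 Further: score merges 667 nm fluorescence intensity with signal-to-noise per printed feature.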 The following applies: small-molecule microarray, higher = more signal.
A short description of experiment [17]: probe aShh binding to arrayed compounds – biochemical, biotinylated probe, 635/667 nm fluorescence, primary screen (AID 1114).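 Further: probe is biotin-labelled aShh protein from a stem cell growth factor screen; measures binding of labelled protein to compounds printed on the slide; score merges feature fluorescence at 667 nm with signal-to-noise.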 The conditions noted are these: small-molecule microarray, higher = more signal.
Experiment [18] in a line: probe aNog binding to arrayed compounds – biochemical, biotinylated probe, 635/667 nm fluorescence, primary screen (AID 1115).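 Further: probe is biotinylated aNog protein used at 0.15 µg/mL for 1 h at 4 C; z-score combines 667 nm fluorescence of each spot with its signal to noise.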 The conditions noted are these: small-molecule microarray, higher = more signal.
Experiment [19] deals with Torsin-1A-interacting protein 1 (Homo sapiens) (UniProt Q5JTV8). Kind of experiment: compound microarray binding of lysate hLAP1 – cell lysate, small-molecule microarray, COS7 lysate, 635/667 nm fluorescence, primary screen (AID 1116). The following applies: 635 nm fluorescence, higher = more signal.
Sequence of Torsin-1A-interacting protein 1 (Homo sapiens) (Q5JTV8 whole entry, looked up): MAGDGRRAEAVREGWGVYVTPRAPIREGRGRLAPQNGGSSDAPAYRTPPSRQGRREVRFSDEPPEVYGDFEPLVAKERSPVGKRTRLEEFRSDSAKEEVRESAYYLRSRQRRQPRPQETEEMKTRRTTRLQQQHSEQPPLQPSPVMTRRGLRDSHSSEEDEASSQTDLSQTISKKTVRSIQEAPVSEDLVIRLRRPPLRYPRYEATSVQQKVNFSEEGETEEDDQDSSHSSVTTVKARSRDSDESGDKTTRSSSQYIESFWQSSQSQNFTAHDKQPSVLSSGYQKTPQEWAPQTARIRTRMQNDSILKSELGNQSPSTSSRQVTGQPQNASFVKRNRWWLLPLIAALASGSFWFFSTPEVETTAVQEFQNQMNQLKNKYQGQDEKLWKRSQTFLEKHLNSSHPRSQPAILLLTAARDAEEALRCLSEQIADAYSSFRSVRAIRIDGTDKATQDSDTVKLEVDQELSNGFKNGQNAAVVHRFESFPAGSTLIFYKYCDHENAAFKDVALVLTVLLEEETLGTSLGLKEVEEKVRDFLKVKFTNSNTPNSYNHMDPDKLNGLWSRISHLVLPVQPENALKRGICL
The target of experiment [20] is Alpha-bungarotoxin (Bungarus multicinctus) (UniProt P60615). Kind of experiment: compounds binding labelled alpha-BTX control protein – biochemical, small-molecule microarray, Alexa647 label, 635/667 nm fluorescence, artefact control for SMM control protein annotation, profiling panel (AID 1117). The following applies: alpha-BTX-A647 binding fluorescence, higher = more signal.
Sequence of Alpha-bungarotoxin (Bungarus multicinctus) (P60615 whole entry, looked up): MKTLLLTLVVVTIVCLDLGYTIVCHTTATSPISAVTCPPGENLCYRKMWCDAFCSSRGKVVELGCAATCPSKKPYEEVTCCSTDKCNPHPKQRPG

Among the data in PubChem BioAssay are composite z-score and z-score values, retold here.

Calls of active or inactive are those of the source.

Sequence of Left-right determination factor 2 (Homo sapiens) (O00292 whole entry, looked up): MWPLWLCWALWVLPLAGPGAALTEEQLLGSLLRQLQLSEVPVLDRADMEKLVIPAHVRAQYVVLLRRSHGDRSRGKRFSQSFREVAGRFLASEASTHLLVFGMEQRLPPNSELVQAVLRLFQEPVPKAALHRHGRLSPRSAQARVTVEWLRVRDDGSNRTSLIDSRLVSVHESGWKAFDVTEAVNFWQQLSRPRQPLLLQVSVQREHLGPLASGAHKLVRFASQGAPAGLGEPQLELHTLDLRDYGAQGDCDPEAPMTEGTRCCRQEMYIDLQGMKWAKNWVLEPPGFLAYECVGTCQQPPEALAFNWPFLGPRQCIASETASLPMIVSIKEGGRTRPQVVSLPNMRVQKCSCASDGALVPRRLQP
Sequence of Dickkopf-related protein 1 (Homo sapiens) (O94907 whole entry, looked up): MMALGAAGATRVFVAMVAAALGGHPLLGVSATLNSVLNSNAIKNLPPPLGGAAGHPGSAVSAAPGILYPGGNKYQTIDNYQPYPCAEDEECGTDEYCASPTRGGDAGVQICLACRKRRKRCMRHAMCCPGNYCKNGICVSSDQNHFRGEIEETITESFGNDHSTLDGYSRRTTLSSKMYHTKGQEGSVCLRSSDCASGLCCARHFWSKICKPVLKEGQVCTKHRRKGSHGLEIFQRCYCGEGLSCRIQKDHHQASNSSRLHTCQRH

Take `COc1cccc([C@H]2Oc3ccc(OC)cc3C(=NO[C@H](C)c3cn([C@@H]4COC[C@H]4O)nn3)[C@@H]2O)c1`: the composite z-score was 0.53 in [1]; -0.393 in experiment [2]; -0.381 in experiment [3]; -0.481 in experiment [5]; -1.14 in experiment [6]; -0.0724 in experiment [7]. The composite z-score in experiment [8] is -0.525; in [9], 0.0385; in [10], 0.0726; in experiment [11], -0.632; in experiment [13], -0.647; in [14], 0.0409. Also, the composite z-score was -0.421 in experiment [15]; -0.184 in experiment [16]; -0.147 in [17]; -0.36 in experiment [18]; -0.1 in experiment [19]; 1.7 in experiment [20]. Also, the z-score was -0.992 (inactive) in [4] and -0.0869 in [12].

As to `COc1ccc(O[C@H]2C=C[C@@H](c3ccccc3)O[C@@H]2COC(=O)N2CCCCC2)cc1`, the composite z-score is -0.0945 in experiment [1]; -0.173 in [2]; -0.225 in [3]; -0.398 in [5]; -0.732 in [6]; 0.0392 in [7]. Besides, the composite z-score was -0.0999 in experiment [8]; 0.0004 in experiment [9]; 1.42 in experiment [10]; -0.57 in experiment [11]; -0.0284 in experiment [13]; -0.781 in [14]. The composite z-score in experiment [15] was -1.33; in experiment [16], -0.0512; in experiment [17] it was -0.0146; in experiment [18] it was -0.267; in [19], 0.323; in [20] it was -0.195. The z-score was 0.757 (inactive) in experiment [4] and -1.34 in experiment [12].

With `CC(=O)OC[C@H]1O[C@H](CCON=C[C@@H](C)[C@H](OCc2ccccc2)C(C)C)C=C[C@@H]1OC(C)=O`, the composite z-score was 0.343 in experiment [1]; -0.36 in experiment [2]; -0.743 in experiment [3]; 0.2 in experiment [5]; 0.608 in experiment [6]; 0.365 in experiment [7]. Moreover, the composite z-score in [8] is 0.274; in [9], 0.564; in experiment [10], -0.0819; in experiment [11] it was 0.837; in experiment [13] it was 0.646; in experiment [14] it was -0.501. Further, the composite z-score is -0.911 in [15]; 0.0181 in [16]; -0.214 in experiment [17]; -0.215 in experiment [18]; 0.619 in [19]; 0.13 in [20]. Further, the z-score in experiment [4] was 0.244 (inactive); in [12], -0.461.

Regarding `CN1C(=O)C2C=CC(C(O)C(c3ccccc3)c3ccccc3)N(NC(=O)OC(C)(C)C)C2C1=O` (stereo not given), the composite z-score in experiment [1] came to 1.46; in experiment [2], 1.21; in experiment [3] it was 1.22; in experiment [5], 1.03; in experiment [6] it was 1.12; in experiment [7], 0.341. Also, the composite z-score in experiment [8] is 1.24; in experiment [9], 0.452; in [10] it was -0.109; in [11], 1.32; in [13], -0.0483; in experiment [14], 2.75. The composite z-score in [15] was 1.09; in experiment [16], 0.306; in experiment [17], 0.915; in [18], 2.09; in experiment [19], 2.59; in [20], 2.04. The z-score in [4] was 1.71 (inactive); in experiment [12], -0.527.

On to `CCOC(=O)C1=CCC(c2cc3ccccc3[nH]2)NC1` (stereo not given), for which the composite z-score was 1.47 in experiment [1]; 1.1 in [2]; 1.31 in [3]; 0.0855 in [5]; 0.233 in experiment [6]; 0.242 in experiment [7]. The composite z-score in [8] is 0.0799; in experiment [9], -0.494; in [10], 1.65; in [11], -0.192; in experiment [13], 0.208; in experiment [14] it was -0.219. Further, the composite z-score in experiment [15] worked out at 0.19; in [16], 0.0438; in [17] it was 0.204; in [18] it was 0.562; in [19], 0.97; in experiment [20] it was 0.864. The z-score in experiment [4] is -1.02 (inactive); in [12], -0.312.
